One assay relates to Chordin-like protein 2 (CHRDL2). The experiment in a line: CHRDL2 small-molecule binders, primary screen, biochemical, small-molecule microarray, 635 nm fluorescence (AID 1126).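 Further: printed compound slides probed with Chrdl2 protein at 4 µg/mL for 1 h at 4 C; score merges 667 nm emission intensity with signal to noise over three replicate slides.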 The note with it: small-molecule microarray binding, fluorescence 635 nm; higher = more signal.
Compound `CO[C@H]1COC(=O)CC=C[C@@H](C)COC(=O)[C@@H](C)NC(=O)CC=C[C@@H]1C` came in with a composite z-score of 1.59. Compound `C=C[C@H](OC)[C@@H](OC(=O)Nc1ccc(SC)cc1)c1ccc(O)c(F)c1` returned a composite z-score of -0.267. `[N-]=[N+]=NCc1ccccc1C[C@@]1(C(=O)N2CCOCC2)N=C(c2ccc(OCCCO)cc2)O[C@@H]1c1ccccc1N=[N+]=[N-]` returned a composite z-score of -1.07. As to `[N-]=[N+]=NCc1ccccc1C[C@@]1(C(=O)O)N=C(c2ccc(OCCCO)cc2)O[C@@H]1c1ccccc1N=[N+]=[N-]`, the composite z-score was -0.256. The same measure, in the same setting: next, `CSCC[C@@H]1NC(=O)CC=C[C@@H](C)COC(=O)[C@H](CCSC)NC(=O)CC=C[C@@H](C)COC1=O`: 1.39.

In turn, `C=C(COC)/C(=C/C[C@@H](OC(C)=O)c1cccc(OCCO)c1)c1cc(C(=O)OC)ccc1OC` yielded a composite z-score of -0.458.

With `CCOC(=O)C[C@H]1[C@H](OC(=O)c2cc3ccccc3oc2=O)[C@@H](NC(=O)C2CCCCC2)c2cc(OCCCO)ccc2N1C(=O)c1ccc2ccccc2n1`, the composite z-score came to 0.544.

`C=C(COC)C(=O)CC[C@H](OC(=O)c1ccccc1-c1ccccc1C(=O)O)c1cccc(OCCO)c1` displayed a composite z-score of 1.43. Compound `C=CC[C@]1(C(=O)OC)N=C(c2ccc(OCCCO)cc2)O[C@H]1c1ccccc1CN=[N+]=[N-]` gave a composite z-score of -0.45.

The target of the next assay is Concanavalin-A (Canavalia ensiformis) (UniProt P02866). The experiment in a line: ConA small-molecule binders, primary screen, artefact control for SMM control protein annotation, biochemical, small-molecule microarray, Alexa647 label, 635 nm (AID 1127).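 Further: z combines 667 nm emission intensity with signal-to-noise across three replicate slides.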 Particulars: ConA-A647 binding fluorescence, higher = more signal.
Concanavalin-A (Canavalia ensiformis), sequence (P02866 whole entry, looked up): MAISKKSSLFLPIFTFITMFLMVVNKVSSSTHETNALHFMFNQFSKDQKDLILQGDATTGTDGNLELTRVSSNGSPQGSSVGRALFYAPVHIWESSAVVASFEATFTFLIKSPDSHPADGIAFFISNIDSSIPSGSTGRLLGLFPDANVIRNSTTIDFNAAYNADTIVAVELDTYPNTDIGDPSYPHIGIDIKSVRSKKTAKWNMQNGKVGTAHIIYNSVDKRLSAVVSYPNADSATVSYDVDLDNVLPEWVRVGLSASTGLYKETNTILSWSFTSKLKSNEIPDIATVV
Turning to `O=[N+]([O-])c1ccc(C[n+]2ccc3ccc(O)cc3c2)o1`, the composite z-score was determined as 1.11. Turning to `O=C1O[C@@H](c2ccccc2)[C@@H](c2ccccc2)N2[C@@H](c3ccccc3OCCO)[C@]3(C(=O)Nc4ccc(C#CC5=CCCCC5)cc43)[C@@H](C(=O)O)[C@H]12`, the composite z-score came out at 1.08. `CCC#CCN(Cc1ccccc1Br)[C@H](/C=C/c1ccccc1)[C@@H](O)Cc1ccccc1` registered a composite z-score of -0.779. `COCCOC(=O)N1C(=O)[C@@]2(c3cc(C#CC4(O)CCCCCC4)ccc31)[C@H](C(=O)N1CCCCCCC1)[C@H]1C(=O)O[C@H](c3ccccc3)[C@H](c3ccccc3)N1[C@@H]2c1ccc(O)cc1` displayed a composite z-score of 1.08.

For `C[N+](C)(C)CCCCNC(=O)[C@@H]1C[C@@H]2C(=O)N3CCC[C@H]3C(=O)N2[C@@H]1c1cccc(OCCO)c1`, the composite z-score was 0.909. Compound `C=CCN1C(=O)[C@]2(O[C@H](CCn3cc(CCO)nn3)[C@@H]([Si](C)(C)c3ccc(OC)cc3)[C@@H]2C)c2cc(NC(=O)c3ccc(OC)cc3)ccc21` came in with a composite z-score of 1.08.

The compound `CO[C@H]1COC(=O)[C@@H](Cc2ccccc2)NC(=O)[C@@H](C)COC(=O)CC=C[C@@H]1C` gave a composite z-score of -0.773.

For the compound `O=C1C2C=CC(C(O)c3ccccc3)N(n3cnnc3)C2C(=O)N1Cc1ccccc1` (stereo not given), the composite z-score turned out to be 0.161.

In turn, `C=C(COC)/C(=C/C[C@@H](OC(=O)c1ccncc1)c1ccc(OCCO)cc1)c1cc(C(=O)OC)ccc1OC` returned a composite z-score of 1.06.

`O=C1C[C@@](C(=O)NCCN2CCOCC2)(c2ccc([N+](=O)[O-])cc2)[C@@H](c2ccc(CO)cc2)N1C1CCCCC1` showed a composite z-score of 1.06. As to `COc1ccc(NN2C(C(O)c3cc(OC)c(OC)c(OC)c3)C=CC3C(=O)N(C4CCCCC4)C(=O)C32)cc1` (stereo not given), the composite z-score came out at 1.1. `C=C(C)[C@@H]1CC=C(C(O)C2C=CC3C(=O)NC(=O)C3N2Nc2ccccn2)CC1` (stereo not given in full) yielded a composite z-score of 1.14. Regarding `O=C1OCCC/C=C\[C@H]2OC34C=CCN(CCN5CCOCC5)C(=O)[C@H]3N(CCCCCO)C(=O)[C@@H]4C12` (stereo not given in full), the composite z-score is -0.167. Consider `NC(=O)NCC#Cc1ccc2c(c1)[C@]1(C(=O)N2)[C@H](C(N)=O)[C@H]2C(=O)O[C@H](c3ccccc3)[C@H](c3ccccc3)N2[C@@H]1c1ccccc1OCCO`, for which the composite z-score worked out at 0.936. The compound `COc1ccc([Si](C)(C)[C@H]2[C@H](CCO)O[C@@]3(C(=O)N(Cc4ccccc4)c4ccc(N5C(=O)c6cccc7cccc5c67)cc43)[C@@H]2C)cc1` came in with a composite z-score of 0.386.

`CN(C)c1ccc(C(O)C2C=CC3C(=O)NC(=O)C3N2Nc2ccc(Cl)cc2Cl)cc1` (stereo not given): the composite z-score amounted to 0.332. On the same count and under the same terms, next, `COC(=O)C(CC#Cc1ccc2c(c1)[C@]1(C(=O)N2)[C@H](C(=O)N2CCCCCCC2)[C@H]2C(=O)O[C@H](c3ccccc3)[C@H](c3ccccc3)N2[C@@H]1c1ccc(O)cc1)C(=O)OC`: 0.266; `C=CCNC(=O)[C@@H]1[C@H]2C(=O)O[C@H](c3ccccc3)[C@H](c3ccccc3)N2[C@H](c2ccc(OCCO)cc2)[C@@]12C(=O)N(C(=O)OCCOC)c1ccc(C#CC3(O)CCCCCC3)cc12`: 1.07; `CC(C)[Si]1(C(C)C)O[C@@H](c2ccccc2)c2cc(C3CC3)nc(-c3ccc(Oc4ccccc4)cc3)c21`: -1.27.

With `[N-]=[N+]=NCc1ccccc1C[C@]1(C(=O)N2CCCCC2)N=C(c2ccc(OCCCO)cc2)O[C@H]1c1ccccc1CN=[N+]=[N-]`, the composite z-score came out at 1.04. In turn, `Cc1ccc(N2C(=O)c3ccccc3[C@@H](C(=O)NCC(F)(F)F)[C@@H]2c2ccc(CO)cc2)nc1` registered a composite z-score of -1.9. `CC(C)N1CC=CC23O[C@@H]4/C=C\CCCOC(=O)C4[C@H]2C(=O)N(CCO)[C@@H]3C1=O` (stereo not given in full) came in with a composite z-score of 0.329. For the compound `O=C(NCC(F)(F)F)[C@@H]1c2ccccc2C(=O)N(Cc2ccccc2Cl)[C@H]1c1ccc(CO)cc1`, the composite z-score was -0.907. Turning to `C=CCNC(=O)[C@H]1[C@@H]2C(=O)O[C@@H](c3ccccc3)[C@@H](c3ccccc3)N2[C@@H](c2ccccc2OCCO)[C@]12C(=O)N(C(=O)OCCOC)c1ccc(C#CCC(C(=O)OC)C(=O)OC)cc12`, the composite z-score was 1.12. As to `C[C@@H]1C=CCC(=O)OC[C@H]2O[C@@H](C=C[C@@H]2O)[C@H](C)C=CCC(=O)OC[C@H]2O[C@H]1C=C[C@@H]2O`, the composite z-score is -0.343.

`Cc1ccc(S[C@]2(C(=O)NCCN3CCOCC3)CC(=O)N(C3Cc4ccccc4C3)[C@@H]2c2ccc(CO)cc2I)cc1` returned a composite z-score of -0.587. Turning to `CC(C)CNC(=O)[C@@]1(C)c2ccccc2C(=O)N(Cc2ccc(OC(F)(F)F)cc2)[C@H]1c1ccc(CO)cc1`, the composite z-score was -1.74. In turn, `CO[C@H]1COC(=O)CC=C[C@@H](C)COC(=O)[C@@H](C)NC(=O)CC=C[C@@H]1C` gave a composite z-score of -0.704. Turning to `C=C[C@H](OC)[C@@H](OC(=O)Nc1ccc(SC)cc1)c1ccc(O)c(F)c1`, the composite z-score was found to be 0.187. As to `[N-]=[N+]=NCc1ccccc1C[C@@]1(C(=O)N2CCOCC2)N=C(c2ccc(OCCCO)cc2)O[C@@H]1c1ccccc1N=[N+]=[N-]`, the composite z-score was found to be 1.18.

`[N-]=[N+]=NCc1ccccc1C[C@@]1(C(=O)O)N=C(c2ccc(OCCCO)cc2)O[C@@H]1c1ccccc1N=[N+]=[N-]` registered a composite z-score of 0.421. On the same count and under the same terms, next, `CSCC[C@@H]1NC(=O)CC=C[C@@H](C)COC(=O)[C@H](CCSC)NC(=O)CC=C[C@@H](C)COC1=O`: -0.796; `C=C(COC)/C(=C/C[C@@H](OC(C)=O)c1cccc(OCCO)c1)c1cc(C(=O)OC)ccc1OC`: -0.937; `CCOC(=O)C[C@H]1[C@H](OC(=O)c2cc3ccccc3oc2=O)[C@@H](NC(=O)C2CCCCC2)c2cc(OCCCO)ccc2N1C(=O)c1ccc2ccccc2n1`: 0.953. As to `C=C(COC)C(=O)CC[C@H](OC(=O)c1ccccc1-c1ccccc1C(=O)O)c1cccc(OCCO)c1`, the composite z-score came out at 0.893.

As to `C=CC[C@]1(C(=O)OC)N=C(c2ccc(OCCCO)cc2)O[C@H]1c1ccccc1CN=[N+]=[N-]`, the composite z-score was -1.06.

The values above are taken from PubChem BioAssay.
